# Screens from PubChem.
# HGIII-sPLA2 inh – Inhibits HGIII-sPLA2 liposome hydrolysis, primary screen. Q9NZ20. QFRET BODIPY PC-A2 liposome hydrolysis, fluorescence. inhibition, % at 12.2 µM. 370,000 compounds, 0.56% hits. AID 743126;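 active means inhibition above mean plus 3 SD of compounds lying within the high and low control bounds, cut at about 19% in these data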;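 further: 0% = median of test compound wells and 100% = no enzyme DMSO wells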
# ADAM10 inh – ADAM10 inhibition, QFRET primary screen; O14672; recombinant ADAM10, EDANS/DABCYL FRET peptide cleavage, 3 h; inhibition, % at 7 µM; 370,000 compounds, 0.62% hits;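 active means inhibition above a per-campaign cutoff equal to the mean of compounds falling between control-based bounds plus 3 SD, cut at about 20% in these data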;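 further: 0% = DMSO wells while the 100% control is not disclosed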
# Target sequence (O14672 214-748 limits assumed): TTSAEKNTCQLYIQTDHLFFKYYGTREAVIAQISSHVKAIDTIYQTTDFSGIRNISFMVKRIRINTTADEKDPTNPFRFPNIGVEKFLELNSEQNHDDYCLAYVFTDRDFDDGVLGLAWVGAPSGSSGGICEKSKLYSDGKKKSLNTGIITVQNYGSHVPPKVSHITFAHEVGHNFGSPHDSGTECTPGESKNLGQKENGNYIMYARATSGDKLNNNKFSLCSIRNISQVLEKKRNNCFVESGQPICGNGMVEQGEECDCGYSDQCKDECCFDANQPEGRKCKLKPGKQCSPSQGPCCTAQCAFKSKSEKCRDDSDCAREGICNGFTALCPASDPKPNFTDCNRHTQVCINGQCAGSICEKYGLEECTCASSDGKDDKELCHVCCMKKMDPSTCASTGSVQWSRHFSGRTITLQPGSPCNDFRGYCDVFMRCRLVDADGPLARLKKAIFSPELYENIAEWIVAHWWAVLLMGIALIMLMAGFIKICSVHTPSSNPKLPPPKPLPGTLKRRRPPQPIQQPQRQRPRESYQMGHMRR
# PLC-beta3 inh – blocks human PLC-beta3 enzyme activity; Purified PLC-beta3, fluorogenic substrate, fluorescence; inhibition, % at 12.2 µM; 370,000 compounds, 0.18% hits; in the data active means inhibition above about 11%;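 further: 0% = median of compound wells on plate and 100% = full blocker control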
# ADAM17 inh – inhibits human ADAM17. P78536. recombinant ADAM17, EDANS/DABCYL FRET peptide cleavage. inhibition, % at 6.95 µM. 370,000 compounds, 0.83% hits. AID 720648;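 active means inhibition above the mean of compounds lying between control limits plus 3 SD, set per campaign, cut at about 8.5% in these data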;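 further: 0% = DMSO-only wells as the low control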
# PLCg1 inh – inhibitors of human phospholipase C gamma1; P19174; purified PLC-gamma1, fluorogenic substrate, fluorescence; inhibition, % at 12.2 µM; 370,000 compounds, 0.84% hits; AID 720700; in the data active means inhibition above about 9.5%
# proKLK7 act – proKLK7 (human) activation, primary screen | P49862 | activation, % at 7 µM | AID 652039 | purified proKLK7, EDANS-DABCYL substrate fluorescence; 100% is mature enzyme control, 0% vehicle | 370,000 compounds, 0.9% hits;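 active means activation above the mean of all tested compounds plus 3 SD, computed per campaign excluding outliers beyond control limits, cut at about 13% in these data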
# sPLA2 confirm – human GIII-sPLA2 inhibition, confirmation | shares compounds with HGIII-sPLA2 inh | recombinant hGIII-sPLA2, BODIPY PC-A2 QFRET fluorescence | inhibition, % at 12.2 µM | 2,000 compounds, 34% hits;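 active means mean inhibition across triplicates above the hit cutoff set in the earlier primary screen, cut at about 19% in these data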;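 further: 0% = enzyme with DMSO and 100% = DMSO wells lacking enzyme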
# BODIPY interf – 535nm fluorescence interference, HGIII-sPLA2 counter-screen. AID 743282. inhibition, % at 12.2 µM. 2,000 compounds, 8.5% hits. shares compounds with HGIII-sPLA2 inh. BODIPY FL product fluorescence interference, QFRET;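 active means average inhibition above the solvent-only control mean plus 3 SD, cut at about 6% in these data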;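 further: 0% = DMSO with substrate plus product and 100% = DMSO with substrate alone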
# * = called active by the depositor; i = inactive; · = no result shown. Shown are actives, neighbours in structure and some others; about 3.4% of the full set was active somewhere.
SMILES,HGIII-sPLA2 inh,ADAM10 inh,PLC-beta3 inh,ADAM17 inh,PLCg1 inh,proKLK7 act,sPLA2 confirm,BODIPY interf
Cc1ccccc1/C=N/n1c(-c2cc(-c3ccccc3)n[nH]2)n[nH]c1=S,26*,-12,-11,-3,-2,0,-70,6
FC(F)(F)c1ccccc1Cn1ccc2ccc(-c3ccc4ccn(Cc5ccccc5)c4c3)cc21,1,-20,-54,-10,-39,-5,·,·
Cc1coc2c(C)c3oc(=O)c(CCC(=O)NCCCN4CCCC4=O)c(C)c3cc12,4,-269,-204,-68,-155,5,·,·
CCCCCNC(=O)C(c1cccc2ccccc12)n1c(=O)c(-c2ccco2)nc2ccccc21 (configuration not stated),22*,-5,-34,-1,-25,-1,7,-14
CCCCn1c(=NC(=O)c2ccc3c(c2)OCO3)c(C#N)cc2c(=O)n3cccc(C)c3nc21,-1,-462,-71,-145,-60,1,·,·
COc1ccc(NC(=S)N(Cc2ccc(N(C)C)cc2)Cc2ccco2)cc1,22*,1,-5,-1,0,0,10,-7
COC(=O)c1cnn(-c2ccc(Cl)cc2)c1/C=N/NC(N)=S,25*,2,-6,-1,0,0,7,-4
CCn1c(SCc2ccccc2)nnc1C1CCN(S(=O)(=O)c2ccc(OC)cc2)CC1,-6,-10,0,-3,1,1,·,·
COC(=O)C1=C(C)N(Cc2cccc(C(F)(F)F)c2)C(=NCc2cccc(C(F)(F)F)c2)NC1c1ccc(Cl)cc1 (configuration not stated),-4,-3,6,0,6,0,·,·
Cc1ccccc1N(CC(=O)NC1CCCC1)C(=O)C1(C)CC(=O)N=C2C=CC=CN21 (configuration not stated),7,i,-149,-273,-121,3,·,·
COCCn1c(SCC(=O)NCC2CCCO2)nc2c(c1=O)SC(C)C2 (configuration not stated),20*,-11,-1,2,4,-1,3,-7
COc1cc(NC(=O)c2cc(C)on2)c(OC)cc1Cl,1,-2,0,-4,-1,·,·,·
O=c1[nH]c(NNC(=S)NCc2ccccc2)nc2c1C1(CCCCC1)Cc1ccccc1-2,23*,-13,-40,-5,-27,-1,32*,9.4*
COc1ccc(/C(C)=N\NC(=O)c2ccco2)cc1,8,-3,1,-3,-6,0,·,·
Cc1cc(C(=O)NNC(=S)NCC(C)C)no1,17,3,6,1,4,0,·,·
O=C1C=CC(=O)N1c1ccc2c(c1)C(NC(=O)C(F)(F)F)c1ccccc1-2 (configuration not stated),19*,-7,-4,-3,-4,0,4,-4
CCCC[C@H](C(=O)N(C)c1ccccc1)[C@@H](O)c1ccc(Cl)cc1,-2,5,2,-3,1,0,·,·
Cc1ccc(C)c(N2CCN(C(=O)c3ccc4nc(-c5ccco5)c(-c5ccco5)nc4c3)CC2)c1,20*,-33,-92,6,-61,0,6,-23
S=c1[nH]nc(-c2ccccc2)c2ccccc12,20*,-6,3,-5,9,1,25*,-3
Cn1ncc(Br)c1C(=O)N1CCOCC1,20*,-4,0,-3,-3,0,-6,-1
COc1ccc(NS(=O)(=O)c2cccc(C(=O)N/N=C/c3cn(-c4ccccc4)nc3-c3ccccc3)c2)cc1,2,-1,-9,-6,2,0,·,·
O=C(Nc1ccc(N2CCCC2)cc1)c1cc(Cl)ccc1Cl,0,-1,-17,1,-5,0,·,·
CCCn1c(O)c(N=NC(=O)c2ccco2)c2ccccc21,21*,0,2,-1,2,1,-1,-6
Cc1cc(=O)oc2cc(NC(=O)c3c(Cl)cnn3C)ccc12,-7,-36,-11,-11,-6,0,·,·
CN1c2ccc([N+](=O)[O-])cc2N(C)C1(C)c1ccccc1 (configuration not stated),25*,6,-4,2,4,-1,44*,8.0*
CCN1CCN(/C=N/c2nc(C)cs2)CC1,94*,19,8,5,6,0,6,-3
